Results from PubChem BioAssay (NCI).
The panel holds about 83,000 compounds, 20% with a hit somewhere; the sample as a whole holds those more often.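 Cells were grown in 96-well plates and exposed to the test compound at a single concentration for 48 hours; results are reported as percent growth, with values below 10 considered active.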 The source made the active and inactive calls.

The molecules below were run on HL-60(TB) leukemia (assay: NCI-60 one-dose screen, 48 h (100 = growth as untreated, 0 = no growth, -100 = all killed)). Conditions: 10 µM unless noted.

Structure (SMILES) | growth
Cc1ccc2nc(/C(C#N)=C(/CCCO)NC(Cc3ccccc3)C(=O)OCc3ccccc3)[nH]c(=O)c2c1 (centres undefined) | 122% (inactive)
C=CCN(CC=C)C(=O)[C@H](CC)[C@@H]1CC[C@@H](C)[C@@H]([C@H](C)[C@@H](O)[C@@H](C)C(=O)[C@H](CC)C2O[C@]3(C=C[C@@H](O)[C@]4(CC[C@@](C)([C@H]5CC[C@](O)(CC)[C@H](C)O5)O4)O3)[C@H](C)C[C@@H]2C)O1 (some centres undefined) | -36.8% (active)
CCCC[P+](c1ccccc1)(c1ccccc1)c1ccccc1 | 16.3% (inactive)
C/C(=N\NC(N)=S)C(C)(C)O | 102% (inactive)
Nc1c(C(=O)Nc2cccc3cnccc23)sc2nc3c(cc12)C(=O)CCC3 | 60.2% (inactive)
N#Cc1c(-c2cccc(F)c2)cc(-c2ccc(Br)s2)[nH]c1=O | 67% (inactive)
CC1OC(C(=O)N2CCN(CCO)CC2)CC1COC1CCCCC1 (centres undefined) | 98.3% [50 µM] (inactive)
c1ccc(Nc2ccccn2)nc1 | 101% (inactive)
NC(=NCCCOc1ccc(Cl)cc1)Nc1ccc(C(F)(F)F)cc1 | 94.4% (inactive)
CO[C@H]1NC(=O)N(S(=O)(=O)c2ccc(Cl)cc2)[C@@H]1OC | 105% (inactive)
Cc1ccc2c(c1)C(C)Cc1c(N(C)C)ncnc1N2C (centres undefined) | -5.91% (active)
[2H]C([2H])([2H])Oc1ccc(F)cc1/C=C/C(=O)/C=C(/C=C/c1cc(F)ccc1OC([2H])([2H])[2H])OB(F)F | 30.1% (inactive)
O=C(c1ccc(N2CCOCC2)cc1[N+](=O)[O-])N1CCOCC1 | 133% (inactive)
Cc1cc(O)cc2c1[C@H]1CC[C@]3(C)[C@@H](O)CC[C@H]3[C@@H]1C=C2 | 70.6% (inactive)
CCN(CCCNc1cc2c(c(N)c1S(=O)(=O)O)C(=O)c1ccccc1C2=O)c1ccccc1 | 84.9% (inactive)
O=C(/C=C/c1ccco1)Nc1ncc(Cc2cc(Cl)ccc2Cl)s1 | -50% (active)
CN(C)CCCN1c2ccccc2CCc2ccccc21 | 91.4% (inactive)

Structure (SMILES) | growth
CC12CCC3c4ccc(O)cc4CCC3C1CCC2=O (centres undefined) | 79.4% (inactive)
Nc1ncc(-c2ccc3ncnc(N4CCc5ccc(Cl)cc54)c3c2)cn1 | -51.1% (active)
CC(=O)N(CCCCCCN(C(C)=O)C(C)=O)C(C)=O | 108% [100 µM] (inactive)
CC1CCN(CCOc2ccc(CNc3ccc4nc(CCC5CCCCC5)[nH]c4c3)cc2)CC1 | 5.83% (active)
Clc1nc(Cl)c2c(ncn2C/C=C\Cn2cnc3c(Cl)nc(Cl)nc32)n1 | -80.7% (active)
NCCCc1nnc(CCC(=O)c2nc3ccccc3[nH]2)o1 | 92.3% (inactive)
CCCCOc1nc2ccc(Cl)cc2cc1/C=C/C(=O)/C=C/c1ccc(Cl)cc1 | 61.2% (inactive)
CC(=O)CC[C@H]1C(=O)N[C@@H](C(C)C)C(=O)N[C@@H](Cc2cc(O)cc(F)c2)C(=O)N2CCC[C@H](N2)C(=O)O[C@H](/C(C)=C/C=C/C(=O)OC(C)(C)C)C/C=C/C=C/[C@H](O)[C@H](C)[C@H]1O | 56% (inactive)
Cc1ccc(C(=O)c2sc3nc4c(cc3c2N)CCCC4)c(C)c1 | -3.28% (active)
Clc1ccc2c(c1)N(C1CCCN(Cc3ccccc3)C1)c1ccccc1S2 (centres undefined) | 28.5% (inactive)
COc1ccc(/C(C)=C(\c2ccc(OCCN3CCOCC3)cc2)c2ccc(OC(=O)C3CCCCC3)cc2)cc1 | 126% (inactive)
C#CC#CC#CC#CC#CC#CC#CC#CC[C@@H]1OC[C@@H](COC(=O)O[C@@H](C(=O)O[C@H]2C[C@@]3(O)[C@@H](OC(=O)c4ccccc4)[C@@H]4[C@]5(OC(C)=O)CO[C@@H]5C[C@H](O)[C@@]4(C)C(=O)[C@H](OC(C)=O)C(=C2C)C3(C)C)[C@@H](NC(=O)c2ccccc2)c2ccccc2)O1 | 2.63% (active)
NC1=C(Cl)C(=O)c2ccc(S(N)(=O)=O)cc2C1=O | 3.12% (active)
C=C1CCC2C3(C)COC(c4ccccc4Br)OC3CCC2(C)C1C/C=C1/C(=O)OCC1OC(C)=O (centres undefined) | -48.7% (active)
O=C1Nc2cc(-c3cccc(O)c3)ccc2/C1=C/c1ccc[nH]1 | 6.76% (active)
COC(=O)[C@]1(C)CCC[C@]2(C)[C@H]3C[C@H]4C(C(C)C)=C[C@]3(CC[C@H]21)[C@@H]1C(=O)CC[C@H](OCCC#N)[C@@H]14 | 113% (inactive)
NC(N)=N/N=C/c1cccc(Br)c1 | 95.3% (inactive)
